Measurements published in PubChem BioAssay (NCATS).
Results filed as inconclusive are left out. Activity calls are given as the source filed them. Calls follow the shape of the dose curve; as a rule, active = well fitted inhibition curve with a large enough effect; inconclusive = small, poorly fitted or top-dose-only effect; inactive = flat fitted curve, though single readings scatter.

What was measured:
CRL-7250 = normal cell line; assay: Cytotoxic Profiling of Annotated Libraries Using Quantitative High-Throughput Screening (AID 1296008); conditions: Five cell lines viability, CellTiter-Glo ATP luminescence, 48-72 h; max response: active compounds read low; also: potency is read from the fitted curve at half-maximal effect
Outline: (§1)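 Cytotoxicity was measured as CellTiter-Glo ATP luminescence, read after 10 min at room temperature. Compound treatment of the cells lasted 48 or 72 hr at 37 degrees Celsius in a qHTS format.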

HEK293 = assay: as above; conditions: Five cell lines viability, CellTiter-Glo ATP luminescence, 48-72 h; max response: active compounds read low
Outline: as §1

HaCat [1] = assay: as above; conditions: Five cell lines viability, CellTiter-Glo ATP luminescence, 48-72 h; max response: active compounds read low
Outline: as §1

NIH3T3 = assay: as above; conditions: Five cell lines viability, CellTiter-Glo ATP luminescence, 48-72 h; max response: active compounds read low
Outline: as §1

HACAT [2] = assay: qHTS assay to identify novel small-molecules to repurpose for Merkel cell carcinoma treatment (AID 1296009); conditions: MCC and control cell lines, CellTiter-Glo viability, 72 h; at 44.8 µM (top of the series) unless noted
Outline: (§2)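 Cell viability, measured as CellTiter-Glo luminescence, was normalized between DMSO and no-cell wells. The cells had been exposed to 8- or 11-point compound dilutions for 72 hr at 37 degree celsius.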

HEK293T = assay: as above; conditions: MCC and control cell lines, CellTiter-Glo viability, 72 h; at 44.8 µM (top of the series) unless noted
Outline: as §2

MCC-13 = assay: as above; conditions: MCC and control cell lines, CellTiter-Glo viability, 72 h; series mostly up to 46 µM
Outline: as §2

MCC-26 = assay: as above; conditions: MCC and control cell lines, CellTiter-Glo viability, 72 h; series mostly up to 46 µM
Outline: as §2

MKL-1 = assay: as above; conditions: MCC and control cell lines, CellTiter-Glo viability, 72 h; series mostly up to 46 µM
Outline: as §2

MKL-2 = assay: as above; conditions: MCC and control cell lines, CellTiter-Glo viability, 72 h; series mostly up to 46 µM
Outline: as §2
% is scaled to controls: 0 for no effect and ±100 for the full control effect.
Also: nearly all actives have a fitted effect of over 60% in size.

CC(CC(C#N)(c1ccccc1)C(C)C)N(C)C (centres undefined)
inactive: max response (CRL-7250) -3.29% | outcome (HEK293) | outcome (HaCat [1]) | outcome (NIH3T3) | outcome (HACAT [2]) | outcome (HEK293T) | Potency (MCC-13) | Potency (MCC-26) | Potency (MKL-1) | Potency (MKL-2)

O=C1Cc2cc(Cl)ccc2N1
inactive: max response (CRL-7250) -11.6% | max response (HEK293) -3.82% | outcome (HaCat [1]) | max response (NIH3T3) 3.19% | outcome (HACAT [2]) | Potency (MCC-13) | Potency (MCC-26) | Potency (MKL-1)

OC1(c2ccc(Cl)cc2)CCNCC1
inactive: max response (CRL-7250) -0.911% | outcome (HEK293) | outcome (HaCat [1]) | max response (NIH3T3) -2.06% | outcome (HACAT [2]) | outcome (HEK293T) | Potency (MCC-13) | Potency (MCC-26) | Potency (MKL-1) | Potency (MKL-2)

CCN(CC)CC(=O)Nc1c(C)cccc1C(=O)OC
inactive: max response (CRL-7250) 1.74% | max response (HEK293) 2.01% | outcome (HaCat [1]) | max response (NIH3T3) 1.11% | outcome (HACAT [2]) | Potency (MCC-13) | Potency (MCC-26) | Potency (MKL-1) | Potency (MKL-2)

Cc1ccc2ccc(Cl)cc2n1
inactive: outcome (CRL-7250) | outcome (HEK293) | outcome (HaCat [1]) | max response (NIH3T3) 3.19% | outcome (HACAT [2]) | outcome (HEK293T) | Potency (MCC-13) | Potency (MKL-1) | Potency (MKL-2)

CCOC(=O)C(O)c1ccccc1 (centres undefined)
inactive: outcome (CRL-7250) | outcome (HEK293) | outcome (HaCat [1]) | max response (NIH3T3) 0.37% | outcome (HACAT [2]) | outcome (HEK293T) | Potency (MCC-13) | Potency (MCC-26) | Potency (MKL-1) | Potency (MKL-2)

CCn1ccc(NS(=O)(=O)c2ccc(N)cc2)nc1=O
inactive: max response (CRL-7250) 4.48% | max response (HEK293) -20.6% | outcome (HaCat [1]) | outcome (NIH3T3) | outcome (HACAT [2]) | Potency (MCC-13) | Potency (MCC-26) | Potency (MKL-1) | Potency (MKL-2)

CCCC(=O)Nc1ccc(O)c(C(C)=O)c1
inactive: max response (CRL-7250) -0.565% | outcome (HEK293) | outcome (HaCat [1]) | max response (NIH3T3) 3.73% | outcome (HACAT [2]) | outcome (HEK293T) | Potency (MCC-13) | Potency (MCC-26) | Potency (MKL-1) | Potency (MKL-2)

CO[C@@H]1[C@@H](O[C@@H]2O[C@H](C)[C@@H](O[C@H]3C[C@@](C)(O)[C@@H](O)[C@H](C)O3)[C@H](N(C)C)[C@H]2O)[C@@H](CC=O)C[C@@H](C)[C@@H](O[C@@H]2CC[C@H](N(C)C)[C@@H](C)O2)/C=C/C=C/C[C@@H](C)OC(=O)C[C@H]1OC(C)=O
active: Potency (HEK293) 8.41 µM
inactive: outcome (CRL-7250) | outcome (HaCat [1]) | max response (NIH3T3) -2.54% | outcome (HACAT [2]) | Potency (MCC-13) | Potency (MCC-26) | Potency (MKL-1) | Potency (MKL-2)

O=C1c2ccccc2CCc2ccccc21
inactive: max response (CRL-7250) 2.21% | max response (HEK293) -2.77% | outcome (HaCat [1]) | max response (NIH3T3) 0.759% | outcome (HACAT [2]) | Potency (MCC-13) | Potency (MCC-26) | Potency (MKL-1) | Potency (MKL-2)

Cc1c(N)cccc1C(F)(F)F
inactive: outcome (CRL-7250) | outcome (HEK293) | outcome (HaCat [1]) | max response (NIH3T3) -0.97% | outcome (HACAT [2]) | outcome (HEK293T) | Potency (MCC-13) | Potency (MCC-26) | Potency (MKL-1) | Potency (MKL-2)

CC(C)(C)c1cc(C=O)cc(C(C)(C)C)c1O
inactive: max response (CRL-7250) 4.77% | max response (HEK293) 3.28% | outcome (HaCat [1]) | max response (NIH3T3) 1.57% | outcome (HACAT [2]) | Potency (MCC-13) | Potency (MCC-26) | Potency (MKL-1) | Potency (MKL-2)

O=C(C1CCCCC1)N1CC(=O)N2CCCc3ccccc3C2C1 (centres undefined)
inactive: outcome (CRL-7250) | outcome (HEK293) | outcome (HaCat [1]) | outcome (NIH3T3) | outcome (HACAT [2]) | outcome (HEK293T) | Potency (MCC-13) | Potency (MCC-26) | Potency (MKL-1) | Potency (MKL-2)

CCCCN(CCN(CCCC)C(=O)N1CCOCC1)C(=O)N1CCOCC1
inactive: max response (CRL-7250) -1.09% | max response (HEK293) -9.35% | outcome (HaCat [1]) | max response (NIH3T3) -9.41% | outcome (HACAT [2]) | Potency (MCC-13) | Potency (MCC-26) | Potency (MKL-1)

Cc1oc(-c2ccccc2)nc1CCC(=O)c1ccc(CC2SC(=O)NC2=O)cc1 (centres undefined)
inactive: max response (CRL-7250) -17.6% | outcome (HEK293) | outcome (HaCat [1]) | max response (NIH3T3) -0.446% | outcome (HACAT [2]) | outcome (HEK293T) | Potency (MCC-13) | Potency (MKL-1) | Potency (MKL-2)

COc1cc(OC)nc(O[C@H](C(=O)O)C(OC)(c2ccccc2)c2ccccc2)n1
inactive: max response (CRL-7250) 3.73% | outcome (HEK293) | outcome (HaCat [1]) | outcome (NIH3T3) | outcome (HACAT [2]) | outcome (HEK293T) | Potency (MCC-13) | Potency (MCC-26) | Potency (MKL-1) | Potency (MKL-2)

O=C(O)c1cn(C2CC2)c2cc(Cl)c(F)cc2c1=O
inactive: outcome (CRL-7250) | max response (HEK293) -5.06% | outcome (HaCat [1]) | outcome (NIH3T3) | outcome (HACAT [2]) | Potency (MCC-13) | Potency (MCC-26) | Potency (MKL-1) | Potency (MKL-2)

CN1Cc2cc(C(=O)N3CCC(C4CCNCC4)CC3)ccc2N[C@@H](CC(=O)O)C1=O
inactive: max response (CRL-7250) -4.04% | max response (HEK293) -1.55% | outcome (HaCat [1]) | max response (NIH3T3) 1.44% | outcome (HACAT [2]) | Potency (MCC-13) | Potency (MCC-26) | Potency (MKL-1) | Potency (MKL-2)

CCOc1ncc(F)c(=O)[nH]1
inactive: outcome (CRL-7250) | max response (HEK293) -0.0366% | outcome (HaCat [1]) | max response (NIH3T3) -1.34% | outcome (HACAT [2]) | Potency (MCC-13) | Potency (MCC-26) | Potency (MKL-1) | Potency (MKL-2)

CN1CC(=O)N2[C@H](c3ccc4c(c3)OCO4)c3[nH]c4ccccc4c3C[C@@H]2C1=O
inactive: max response (CRL-7250) 3.82% | max response (HEK293) -4.29% | outcome (HaCat [1]) | max response (NIH3T3) 3.47% | outcome (HACAT [2]) | Potency (MCC-13) | Potency (MCC-26) | Potency (MKL-1) | Potency (MKL-2)

Cc1cc(CCCOc2c(C)cc(-c3noc(C(F)(F)F)n3)cc2C)on1
inactive: outcome (CRL-7250) | max response (HEK293) -24.5% | outcome (HaCat [1]) | outcome (NIH3T3) | outcome (HACAT [2]) | Potency (MCC-13) | Potency (MCC-26) | Potency (MKL-1) | Potency (MKL-2)
